Experimental data as given in PubChem BioAssay.
Activity calls are given as the source filed them.

Assay: optical density shifts of acrAB sulA E. coli – strain DRC41, OD650, 48 h, E. coli filamentation inducer project, primary screen (AID 1152);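 further: E. coli MC1000 strain DRC41 lacking acrAB efflux pump and sulA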
Details: higher = more signal, called active from +8 up or from −8 down
With O=C1[C@H]2[C@H]3[C@H](O)[C@H](O)CC(=NOC[C@@H](O)COCc4ccco4)[C@H]3CC[C@H]2C(=O)N1C[C@@H]1CCCO1 the z-score was -0.362 (inactive).
For CCOC(=O)NN=C1C[C@@H](O)[C@@H](O)[C@@H]2[C@@H]3C(=O)N([C@@H](C)c4ccccc4)C(=O)[C@@H]3CC[C@@H]12, the z-score was -0.0718 (inactive).
In the case of CC(CCN1CCCc2nc(C)c(C)cc21)=NOC(C)CN1CCCCc2nc(C)c(C)cc21 (stereo not drawn), the z-score was -0.702 (inactive).
In the case of CO[C@H]1COC(=O)[C@H](C)NC(=O)CC=C[C@@H](C)[C@H](OC)COC(=O)[C@@H](OCc2ccccc2)C=C[C@@H]1C, the z-score was 0.31 (inactive).
In the case of COC(=O)[C@H](C)NC(=O)CCC1CC(OC(=O)NCCc2ccc(F)cc2)CC2(CCCC(COC(=O)NCc3cccc(C(F)(F)F)c3)O2)O1 (stereo partly drawn), the z-score was 0.419 (inactive).
For CCOC(=O)CCN1C(=O)[C@H]2[C@H]3[C@H](O)[C@H](O)CC(=NOCC(C)C)[C@H]3CC[C@H]2C1=O, the z-score was 0.867 (inactive).
In the case of CCOC(=O)NN=C1C[C@@H](O)[C@@H](O)[C@@H]2[C@@H]3C(=O)N([C@@H](C)c4ccccc4)C(=O)[C@@H]3CC[C@H]12, the z-score was 0.0575 (inactive).
With COc1ccc(O[C@H]2C=C[C@@H](c3ccccc3)O[C@@H]2CON=C(C)CCN2CCc3nc(-c4ccccc4)c(-c4ccccc4)cc3C2)cc1 the z-score was -1.59 (inactive).
For C#CCCCON=C1C[C@@H](O)[C@@H](O)[C@@H]2[C@@H]3C(=O)N(c4ccc(F)cc4F)C(=O)[C@@H]3CC[C@@H]12, the z-score was 0.177 (inactive).
For Cc1ccc(S(=O)(=O)N[C@H]2COC(=O)CC=C[C@@H](C)COC(=O)CC=C[C@@H]2C)cc1, the z-score was 0.142 (inactive).
For CC(C)CON=C1C[C@@H](O)[C@@H](O)[C@@H]2[C@@H]3C(=O)N(C[C@@H]4CCCO4)C(=O)[C@@H]3CC[C@@H]12, the z-score was 0.93 (inactive).
In the case of Cc1ccc(S(=O)(=O)OC[C@H]2CN3[C@H](c4ccc(Br)cc4)[C@@H](C)CC[C@H]3C(=O)O2)cc1, the z-score was 0.399 (inactive).

Assay: probe aLefty1 binding on compound microarray – biochemical, small-molecule microarray, 635/667 nm fluorescence, primary screen (AID 1153);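 further: score merges spot fluorescence with signal-to-noise ratio from the scanned slide images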
Details: higher = more signal
For Cc1cc2c(nc1C)CCCCN2CC(C)ON=C[C@@H](C)[C@H](OCc1ccccc1)C(C)C (stereo partly drawn), the composite z-score was -0.8.
CO[C@@H]1C=CCC(=O)N2CCC[C@H]2C(=O)OC[C@@H](C)C(=O)OC[C@H]1C showed a composite z-score of 0.154.
CO[C@@H]1C=CCC(=O)N[C@@H](C)C(=O)OC[C@@H](OC)[C@H](C)CCCC(=O)OC[C@H]1C gave a composite z-score of 0.0816.
With COc1ccc(COC(=O)NN=C2C[C@@H](O)[C@@H](O)[C@@H]3[C@@H]4C(=O)N(c5ccc(F)cc5F)C(=O)[C@@H]4CC[C@H]23)cc1 the composite z-score was 0.545.
CC(C)[C@@H](OCc1ccccc1)[C@H](C)C=NOC[C@@H](O)COCc1ccco1 gave a composite z-score of -0.866.
O=C1[C@H]2[C@H]3[C@H](O)[C@H](O)CC(=NOCc4ccccc4)[C@@H]3CC[C@H]2C(=O)N1C[C@@H]1CCCO1 showed a composite z-score of -0.28.
In the case of CC(C)=CCCC(C)=CCON=C1C[C@@H](O)[C@@H](O)[C@@H]2[C@@H]3C(=O)N(C(C)(C)C)C(=O)[C@@H]3CC[C@H]12, the composite z-score was -0.0603.
CCOC(=O)[C@H](Cc1ccccc1)NC(=O)CCC1CC(OC(=O)NCCc2ccc(F)cc2)CC2(CCCC(COC(=O)NCCc3ccccc3OC)O2)O1 (stereo partly drawn) gave a composite z-score of -0.0075.
COc1ccc(COC(=O)NN=C2C[C@@H](O)[C@@H](O)[C@@H]3[C@@H]4C(=O)N(C5CCCCC5)C(=O)[C@@H]4CC[C@H]23)cc1 gave a composite z-score of -0.0611.
For CC(C)=CCCC(C)=CCON=C1C[C@@H](O)[C@@H](O)[C@@H]2[C@@H]3C(=O)N(C4CCCCC4)C(=O)[C@@H]3CC[C@@H]12, the composite z-score was -0.147.
With COC(=O)[C@@H]1CC[C@H](C)[C@@H](c2ccc(C)cc2)N1C(=O)c1ccc(C=NO[C@@H]2O[C@H](COC(C)=O)[C@@H](OC(C)=O)[C@H](OC(C)=O)[C@H]2OC(C)=O)cc1 the composite z-score was 0.0391.
Compound COc1cccc([C@H]2Oc3ccc(OC)cc3C(=NOC[C@@H](O)[C@H]3O[C@@H]4OC(C)(C)O[C@@H]4[C@H]3O)[C@@H]2O)c1 has a composite z-score of -0.387.
With O=C1[C@H]2[C@H]3[C@H](O)[C@H](O)CC(=NO[C@@H]4O[C@H](CO)[C@@H](O)[C@H](O)[C@H]4O)[C@H]3CC[C@H]2C(=O)N1c1cccc(Oc2ccccc2)c1 the composite z-score was -0.286.
With CCN1C(=O)[C@H]2[C@H]3[C@H](O)[C@H](O)CC(=NOCC(C)C)[C@@H]3CC[C@H]2C1=O the composite z-score was -0.245.
In the case of CC(C)C[C@H](NC(=O)CCC1CC(OC(=O)NCc2cccc3ccccc23)CC2(CCCC(COC(=O)NCc3ccccc3)O2)O1)C(=O)NCC(c1ccccc1)c1ccccc1 (stereo partly drawn), the composite z-score was -0.29.
Compound COC(=O)CC=C[C@@H](C)[C@@H](C=NOC[C@H]1O[C@H](c2ccccc2)C=C[C@@H]1Oc1ccc(OC)cc1)NS(=O)(=O)c1ccc(C)cc1 has a composite z-score of -0.147.
With C#CCCCON=C1C[C@@H](O)[C@@H](O)[C@@H]2[C@@H]3C(=O)N(c4ccc(F)cc4F)C(=O)[C@@H]3CC[C@H]12 the composite z-score was -0.193.
Compound CO[C@H]1COC(=O)[C@@H](Cc2ccccc2)NC(=O)[C@@H](C)COC(=O)CCC[C@@H]1C has a composite z-score of -0.309.
In the case of COc1cccc([C@H]2Oc3ccc(OC)cc3C(=NO[C@@H](C)c3cn([C@H](CO)Cc4ccccc4)nn3)[C@@H]2O)c1, the composite z-score was -0.147.
With CCOC(=O)NN=C1C[C@@H](O)[C@@H](O)[C@@H]2[C@@H]3C(=O)N(Cc4ccc5c(c4)OCO5)C(=O)[C@@H]3CC[C@H]12 the composite z-score was -0.239.
With O=C(NN=C1C[C@@H](O)[C@@H](O)[C@@H]2[C@@H]3C(=O)N(C[C@@H]4CCCO4)C(=O)[C@@H]3CC[C@H]12)OCc1ccccc1 the composite z-score was 0.318.
In the case of CC(C)CON=C1C[C@@H](O)[C@@H](O)[C@@H]2[C@@H]3C(=O)N(c4ccc(F)cc4F)C(=O)[C@@H]3CC[C@H]12, the composite z-score was 0.144.
In the case of C[C@@H](c1ccccc1)N1C(=O)[C@H]2[C@H]3[C@H](O)[C@H](O)CC(=NO[C@@H]4O[C@H](CO)[C@@H](O)[C@H](O)[C@H]4O)[C@@H]3CC[C@H]2C1=O, the composite z-score was -0.0272.
For CCOC(=O)[C@H](CC(C)C)NC(=O)CCC1CC(OC(=O)NCc2ccc3c(c2)OCO3)CC2(CCCC(COC(=O)NCC3CCCCC3)O2)O1 (stereo partly drawn), the composite z-score was 0.237.
Work on O=C1[C@H]2[C@H]3[C@H](O)[C@H](O)CC(=NOC[C@@H](O)COCc4ccco4)[C@H]3CC[C@H]2C(=O)N1C[C@@H]1CCCO1 yielded a composite z-score of -0.324.
For CCOC(=O)NN=C1C[C@@H](O)[C@@H](O)[C@@H]2[C@@H]3C(=O)N([C@@H](C)c4ccccc4)C(=O)[C@@H]3CC[C@@H]12, the composite z-score was -0.0523.
For CC(CCN1CCCc2nc(C)c(C)cc21)=NOC(C)CN1CCCCc2nc(C)c(C)cc21 (stereo not drawn), the composite z-score was 0.123.
For CO[C@H]1COC(=O)[C@H](C)NC(=O)CC=C[C@@H](C)[C@H](OC)COC(=O)[C@@H](OCc2ccccc2)C=C[C@@H]1C, the composite z-score was -0.0544.
In the case of COC(=O)[C@H](C)NC(=O)CCC1CC(OC(=O)NCCc2ccc(F)cc2)CC2(CCCC(COC(=O)NCc3cccc(C(F)(F)F)c3)O2)O1 (stereo partly drawn), the composite z-score was -0.181.
With CCOC(=O)CCN1C(=O)[C@H]2[C@H]3[C@H](O)[C@H](O)CC(=NOCC(C)C)[C@H]3CC[C@H]2C1=O the composite z-score was -0.0519.
Compound CCOC(=O)NN=C1C[C@@H](O)[C@@H](O)[C@@H]2[C@@H]3C(=O)N([C@@H](C)c4ccccc4)C(=O)[C@@H]3CC[C@H]12 has a composite z-score of 0.119.
Work on COc1ccc(O[C@H]2C=C[C@@H](c3ccccc3)O[C@@H]2CON=C(C)CCN2CCc3nc(-c4ccccc4)c(-c4ccccc4)cc3C2)cc1 yielded a composite z-score of -0.101.
For C#CCCCON=C1C[C@@H](O)[C@@H](O)[C@@H]2[C@@H]3C(=O)N(c4ccc(F)cc4F)C(=O)[C@@H]3CC[C@@H]12, the composite z-score was -0.147.
Work on Cc1ccc(S(=O)(=O)N[C@H]2COC(=O)CC=C[C@@H](C)COC(=O)CC=C[C@@H]2C)cc1 yielded a composite z-score of -0.296.
For CC(C)CON=C1C[C@@H](O)[C@@H](O)[C@@H]2[C@@H]3C(=O)N(C[C@@H]4CCCO4)C(=O)[C@@H]3CC[C@@H]12, the composite z-score was -0.0501.
Compound Cc1ccc(S(=O)(=O)OC[C@H]2CN3[C@H](c4ccc(Br)cc4)[C@@H](C)CC[C@H]3C(=O)O2)cc1 has a composite z-score of -0.0501.
